From ChEMBL document CHEMBL1201862, “PubChem BioAssay data set” (2004) come the findings set out here.

The structures appear in SMILES notation. Values joined by “and” are separate entries in the source; they are usually repeats but may differ in a detail not shown here. Identical values can stand only once. Among all 400,000 compounds or so, about 2,100 (0.53%) were called active. About 14% were inconclusive and are not listed. The rule behind the calls is not given here. The sample as a whole holds a higher share of actives than the screen did.

The target of the experiment is Ataxin-2 (Homo sapiens) (UniProt Q99700). The experiment can be described thus: qHTS for Inhibitors of ATXN expression. The class given is functional.
Chain of Ataxin-2 (Homo sapiens) (Q99700 whole entry): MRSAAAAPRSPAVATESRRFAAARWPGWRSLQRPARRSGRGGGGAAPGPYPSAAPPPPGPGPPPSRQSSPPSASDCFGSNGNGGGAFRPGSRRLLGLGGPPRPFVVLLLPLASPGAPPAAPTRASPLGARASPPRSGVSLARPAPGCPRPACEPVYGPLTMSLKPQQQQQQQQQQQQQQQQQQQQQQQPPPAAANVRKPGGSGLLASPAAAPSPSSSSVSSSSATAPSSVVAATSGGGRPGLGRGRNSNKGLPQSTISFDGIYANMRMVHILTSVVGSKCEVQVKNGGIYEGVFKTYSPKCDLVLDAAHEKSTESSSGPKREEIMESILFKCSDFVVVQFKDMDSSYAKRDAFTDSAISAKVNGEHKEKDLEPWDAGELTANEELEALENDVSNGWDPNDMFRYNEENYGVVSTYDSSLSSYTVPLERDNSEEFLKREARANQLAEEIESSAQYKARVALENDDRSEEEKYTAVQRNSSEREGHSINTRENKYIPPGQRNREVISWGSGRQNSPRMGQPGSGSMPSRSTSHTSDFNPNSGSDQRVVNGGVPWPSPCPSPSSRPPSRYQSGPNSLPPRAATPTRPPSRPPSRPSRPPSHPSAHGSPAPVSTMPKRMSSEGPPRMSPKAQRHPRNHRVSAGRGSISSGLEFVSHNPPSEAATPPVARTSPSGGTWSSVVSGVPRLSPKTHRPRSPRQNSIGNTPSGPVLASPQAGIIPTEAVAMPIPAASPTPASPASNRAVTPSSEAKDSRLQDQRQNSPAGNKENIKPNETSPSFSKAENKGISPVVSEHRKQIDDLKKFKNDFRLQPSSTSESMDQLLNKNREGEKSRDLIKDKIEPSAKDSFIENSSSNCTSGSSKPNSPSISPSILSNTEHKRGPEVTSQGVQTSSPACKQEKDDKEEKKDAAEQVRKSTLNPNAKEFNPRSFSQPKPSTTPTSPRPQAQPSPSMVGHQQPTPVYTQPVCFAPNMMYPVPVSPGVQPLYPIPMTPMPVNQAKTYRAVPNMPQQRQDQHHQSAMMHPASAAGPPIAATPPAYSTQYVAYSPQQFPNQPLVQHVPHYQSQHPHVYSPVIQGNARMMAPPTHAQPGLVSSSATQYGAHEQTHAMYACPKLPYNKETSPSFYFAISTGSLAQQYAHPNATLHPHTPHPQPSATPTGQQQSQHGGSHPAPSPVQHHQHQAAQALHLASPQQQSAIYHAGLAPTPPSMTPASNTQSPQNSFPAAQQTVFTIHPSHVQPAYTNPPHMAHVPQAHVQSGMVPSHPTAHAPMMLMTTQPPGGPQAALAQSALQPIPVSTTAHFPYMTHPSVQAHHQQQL
With `COCCCn1c(=N)c(C(=O)NC2CCCC2)cc2c(=O)n3cccc(C)c3nc21`, the Potency entry is “inactive”. As to `COC(C/C=C/C(=O)[C@H](C)OCc1ccccc1)OC`, the Potency was 39.8 µM (active).

As to `O=C(CCn1nnc2ccccc21)N/N=C\Cc1ccccc1`, the Potency result was “inactive”. The entry for `CCCC/N=C1\C(=O)N(C)c2cccc3c(O)c4ccccc4c1c23` is “inactive”. `CCN(CC)c1ccc2c(C)cc(=O)oc2c1`: the Potency entry is “inactive”.

For `C=CC[C@H](CC(=O)N(CCO)Cc1ccccc1)C(=O)N[C@H](COC(=O)[C@@H](CC=C)Cc1ccc(F)cc1)C(C)(C)C`, the Potency is 28.2 µM (active). As for `CC(=O)N1N=C2c3ccccc3CCC2C1c1ccc(F)cc1` (stereo not given), the Potency result was “inactive”. For the compound `Nc1cccc2c1C(=O)N(Cc1cccc(Cl)c1)C2=O`, the Potency result is “inactive”. For `CCOC(=O)Cc1c(C)c2ccc(N(CC)CC)cc2oc1=O`, the Potency entry is “inactive”.

On to `O=C(NCc1cccs1)C(Cc1ccccc1)n1cccc1` (stereo not given), for which the Potency result is “inactive”. The figure for `O=C1c2c(O)ccc(O)c2C(=O)c2c(NCCNCCO)ccc(NCCNCCO)c21` is 2.99 µM (active) and 20 µM (active); for `NCC12CC3CC(C1)CC(c1ccc(Br)cc1)(C3)C2` it is 25.1 µM (active); for `CCc1ccc(NC(=O)CCNS(=O)(=O)c2cccs2)cc1` it is “inactive”. `Cc1ccc2nc(-c3ccncc3)c(NC3CCCCC3)n2c1`: the Potency entry was “inactive”. For `Cc1csc(SCC(=O)NC(=O)NC(C)(C)C)n1`, the Potency result is “inactive”. The entry for `CCOc1ccc2nc(NCCNC(=O)CC)c(C#N)cc2c1` is “inactive”. `Cc1ccc(CCNC(=O)c2cc(S(=O)(=O)N3CCOCC3)cn2C)cc1`: the Potency result is “inactive”. Turning to `CCOC(=O)c1cc2c(=O)n3ccccc3nc2n(Cc2ccco2)/c1=N/C(=O)c1ccccc1OCC`, the Potency entry is “inactive”. On to `CCOC(=O)C1CCN(Cc2nc3ccc([N+](=O)[O-])cc3c(=O)n2-c2ccc(OC)cc2OC)CC1`, for which the Potency entry was “inactive”. With `COc1ccc(-n2c(=O)c3ccccc3n(CC(=O)Nc3cccc(OC)c3)c2=O)cc1`, the Potency was 39.8 µM (active). In the case of `COc1cc(CNC(C)(C)CO)cc(Br)c1OCc1ccccc1`, the Potency result is “inactive”.

Turning to `CCc1nnc(NC(=O)c2ccc(S(=O)(=O)N(CCOC)CCOC)cc2)s1`, the Potency result is “inactive”.

As to `COc1ccccc1NC(=O)C1=C(C)Nc2nc(SCc3ccccc3)nn2C1c1cccc(O)c1` (stereo not given), the Potency is 31.6 µM (active). Consider `O=c1oc2ccccc2cc1-c1nc(-c2cccs2)cs1`, for which the Potency entry was “inactive”.

For the compound `O=[N+]([O-])c1ccccc1S(=O)(=O)N1CCN(Cc2ccccc2)CC1`, the Potency entry is “inactive”. For the compound `COc1cccc(CNC(=O)CCS(=O)(=O)c2ccccc2Cl)c1`, the Potency result was “inactive”. As to `COc1cc2oc3cc(C#Cc4ccc(N)cc4)ccc3c(=O)c2cc1OC`, the Potency result was “inactive”.

Consider `Brc1ccc(C2=CC(c3ccco3)n3ncnc3N2)cc1` (stereo not given), for which the Potency result was “inactive”. For the compound `CC(C)C(=O)NNC(=O)CSc1nnc(-c2ccccc2)c(-c2ccccc2)n1`, the Potency entry was “inactive”. The value for `O=C(Nc1ccc(S(=O)(=O)Nc2ccccn2)cc1)c1cccc(Cl)c1` was “inactive”; that for `O=C(OCCN1C(=O)c2cccc3c(N4CCOCC4)ccc(c23)C1=O)c1ccc(Cl)cc1Cl` was “inactive”; that for `CCOC(=O)c1sc(-c2cccc(C(F)(F)F)c2)nc1O` was “inactive”. Regarding `CCc1nc2c(OCCC3CCCCC3)cccn2c1N(C)C(=O)C(C)C`, the Potency is 35.5 µM (active). On to `COc1c2c(c3c(c1OC)c(=O)c1ccccc1n3C)OCO2`, for which the Potency result is “inactive”. Consider `CC(=O)Nc1ccc(S(=O)(=O)N2CCN(c3nc(NC4CCCC4)c4ccccc4n3)CC2)cc1`, for which the Potency is 31.6 µM (active). With `Cc1nc(-c2ccccc2)sc1-c1ccnn1C`, the Potency result was “inactive”.

On to `CC(=O)NCCc1nc2cc(NC(=O)c3cccs3)ccc2n1C`, for which the Potency result is “inactive”. Consider `C[C@H](NC(=O)c1[nH]cnc1C(=O)Nc1ccc(CNC(=O)OC(C)(C)C)cc1)C(=O)OCc1ccccc1`, for which the Potency is 39.8 µM (active). On to `Cc1ccc(-c2nnn3c2nc(NCCc2ccc(S(N)(=O)=O)cc2)c2ccccc23)cc1`, for which the Potency result is “inactive”. In the case of `CCOC(=O)c1cc2ccc(OC(=O)c3ccco3)cc2oc1=O`, the Potency result was “inactive”.

On to `COc1ccc(-c2cc(=O)oc3c4c(ccc23)OCN(Cc2cccc(OC)c2)C4)cc1`, for which the Potency entry is “inactive”. On to `CC(C)CC(NS(=O)(=O)OCC(Cl)(Cl)Cl)c1ccccc1` (stereo not given), for which the Potency was 35.5 µM (active). In the case of `CCN(CC)c1ccc2cc(-c3nnc(-c4ccccc4)o3)c(=O)oc2c1`, the Potency entry is “inactive”.

As for `COc1ccc(S(=O)(=O)N(C)C[C@@H]2OCCCC[C@@H](C)Oc3ccc(NC(=O)NC(C)C)cc3C(=O)N([C@H](C)CO)C[C@@H]2C)cc1`, the Potency result is “inactive”. As to `Cc1nn(CC(=O)NCCCN2CCCCC2)c(=O)c2cccn12`, the Potency entry is “inactive”. On to `COc1ccc(-c2coc3cc4oc(=O)c5ccccc5c4cc23)cc1F`, for which the Potency was 8.91 µM (active).

For the compound `Cc1[nH]c2ccccc2c1/C=C/C(=O)c1ccncc1`, the Potency entry is “inactive”. As for `CC[C@]12c3[nH]c4ccc(Cl)cc4c3CCN1C(=O)[C@@H](CC(=O)NCCC1=CCCCC1)C[C@@H]2C(=O)N1CCN(C(=O)c2ccco2)CC1`, the Potency was 25.1 µM (active). On to `CCOc1cc(C(c2c(C)[nH]n(-c3ccccc3)c2=O)c2c(C)[nH]n(-c3ccccc3)c2=O)ccc1O`, for which the Potency is 28.2 µM (active). On to `O=C(N/N=C/c1ccc(-c2ccc([N+](=O)[O-])cc2)o1)c1cccnc1`, for which the Potency entry is “inactive”. For `O=C(NNc1ccccc1Br)C(O)(c1cccc(C(F)(F)F)c1)c1cccc(C(F)(F)F)c1`, the Potency was 20 µM (active).

With `CCOc1cc(NC(=O)c2cccs2)c(OCC)cc1NC(=O)c1ccccn1`, the Potency result is “inactive”. `COc1ccc2nc3ccccc3[n+]([O-])c2c1`: the Potency entry is “inactive”. In the case of `O=C(C[n+]1ccccc1)NN=Cc1cc(Br)cc(Br)c1O`, the Potency entry was “inactive”. Take `Cc1ccc(C(=O)Nc2nc3n(n2)C(c2ccccc2)C=C(c2ccccc2)N3)cc1` (stereo not given): the Potency result was “inactive”. For the compound `O=C(N/N=C/c1sc2ccccc2c1O)c1cccc2ccccc12`, the Potency result is “inactive”. In the case of `N=c1c(C(=O)NCC2CCCO2)cc2c(=O)n3ccccc3nc2n1Cc1ccccc1` (stereo not given), the Potency entry is “inactive”.

With `CC1Cc2ccccc2N1CC(=O)NC(=O)NC1CCCCC1` (stereo not given), the Potency entry is “inactive”. The entry for `COc1ccccc1CC(NC(C)=O)C(=O)NC1CCN(C(=O)NCc2ccccc2)CC1` (stereo not given) is “inactive”. On to `Cc1cc(NS(=O)(=O)c2ccc(NC(=O)c3cc4cc(Br)ccc4oc3=O)cc2)no1`, for which the Potency entry was “inactive”. Take `Cc1cc(Oc2nc3c(C)cccn3c(=O)c2/C=C(\C#N)S(=O)(=O)c2ccccc2)ccc1Cl`: the Potency was 39.8 µM (active). The value for `CC(C)=CCN1CCN(Cc2cccc3nonc23)CC1CCO` (stereo not given) was “inactive”; that for `OCCNc1c2ccccc2nc2c(F)c(F)c(F)c(F)c12` was “inactive”. As to `C/C(=N\Nc1ncc(Cl)cc1Cl)c1ccccn1`, the Potency entry was “inactive”.

With `O=C(OC1CCOC1=O)c1cc(-c2cccs2)nc2ccccc12` (stereo not given), the Potency result is “inactive”. The value for `COc1ccc(C)cc1Nc1n[n+](-c2ccccc2)c(-c2c(OC)ccc3ccccc23)s1` was 20 µM (active). The value for `O=C(Cn1c(SCC(=O)Nc2ccc(F)cc2)nc2ccccc21)NCc1ccccc1Cl` was 39.8 µM (active). As to `CC(=O)N1c2ccc(S(=O)(=O)NCCC(=O)Nc3ccc(Cl)cc3)cc2CC1C` (stereo not given), the Potency result was “inactive”.

Turning to `O=C(c1cnn(-c2ccccc2)c1)c1cc(F)ccc1O`, the Potency entry was “inactive”. Take `O=S(=O)([N-]c1nc2ccccc2nc1-[n+]1ccn(Cc2ccccc2)c1)c1ccc(Cl)cc1`: the Potency entry was “inactive”. For `C[C@H](CO)N1C[C@H](C)[C@@H](CN(C)S(=O)(=O)c2ccc(F)cc2)Oc2c(NC(=O)Nc3ccc(C(F)(F)F)cc3)cccc2C1=O`, the Potency was 35.5 µM (active). Turning to `COC(=O)C1=C(C)N(Cc2ccccc2)C(NCc2cc(OC)c(OC)c(OC)c2)=N[C@H]1c1ccc(Br)cc1`, the Potency was 35.5 µM (active). For `COc1ccc(/N=C/C2=C(O)c3c(sc(C)c3C)N(C)S2(=O)=O)cc1`, the Potency entry is “inactive”. On to `COc1ccc(/C=C/C(=O)c2ccccc2)cc1Cn1nnc2ccccc21`, for which the Potency was 39.8 µM (active).

On to `Cc1cc(NC2CCCCC2)n2c(n1)nc1ccccc12`, for which the Potency entry is “inactive”. Consider `CN(Cc1ccccc1)S(=O)(=O)c1ccc(N2CCOCC2)nc1`, for which the Potency result was “inactive”.

For `COCC(C)OC(=O)c1c(N)n(CCCN2CCOCC2)c2nc3ccccc3nc12` (stereo not given), the Potency result was “inactive”. `CCCCNC(=O)COC(=O)c1c2c(nc3ccccc13)/C(=C\c1cccs1)CC2`: the Potency result is “inactive”.

As for `C#Cc1cccc(Nc2nc(NC(C)C)nc3ccsc23)c1`, the Potency is 28.2 µM (active). The value for `COc1cccc(CN2CC(C(=O)N3CCSCC3)CCC2=O)c1` (stereo not given) was “inactive”; that for `O=C(NCc1ccco1)c1cc2ccc(O)cc2oc1=O` was “inactive”; that for `COCCN=C(S)N1CCN(c2cccc(C(F)(F)F)c2)CC1` was “inactive”. On to `Cc1ccc2nc(O)c(C3C(C#N)=C(N)Oc4c3ccc3cccnc43)cc2c1` (stereo not given), for which the Potency was 22.4 µM (active). On to `CCn1c(=N)c(C(=O)NCCCOC)cc2c(=O)n3cccc(C)c3nc21`, for which the Potency result was “inactive”. Turning to `O=C(N/N=C/c1sc(N2CCOCC2)nc1-c1ccccc1)c1ccc(O)cc1`, the Potency entry is “inactive”. The entry for `COc1ccc2c(c1)CCCC21SC(NC(C)=O)=NN1C(C)=O` (stereo not given) is “inactive”; for `N#Cc1ccc2sn(-c3ccccc3)c(=O)c2c1` it is 22.4 µM (active); for `CCn1nc(NC(=O)c2ccco2)c2cc3cc(C)ccc3nc21` it is “inactive”.

Take `CC1(C)CC(=O)c2sc(NC(=O)CCS(=O)(=O)c3ccccc3)nc2C1`: the Potency is 37.7 µM (active).

With `Cc1c(CN2CCCC(C(=O)Nc3cccc(-n4cccn4)c3)C2)cnn1C` (stereo not given), the Potency entry was “inactive”. The value for `[N-]=[N+]=CC(=O)CNC(=O)[C@@H](Cc1ccccc1)N1C(=O)c2ccccc2C1=O` was 20 µM (active); that for `COc1ccc(-c2cc(=O)oc3cc(OC(=O)C4CCCCC4)c(Cl)cc23)cc1` was “inactive”. Take `O=C(CN1CCN(Cc2ccc(F)cc2)CC1)Nc1nc2ccccc2s1`: the Potency entry was “inactive”. With `CC(C)C(NC(=O)c1c(F)cccc1F)C(=O)NCCc1ccc(S(N)(=O)=O)cc1` (stereo not given), the Potency entry is “inactive”. As for `Cc1n[nH]c(C)c1N1C(=O)c2cccc3c(Br)ccc(c23)C1=O`, the Potency entry is “inactive”.
